# BoNT A protease – BoNT/A light chain protease inhibitors, primary screen, biochemical, flow cytometry, MLPCN library; Botulinum neurotoxin type A light chain protease (Clostridium botulinum A str. ATCC 3502); multiplex microsphere protease substrate cleavage; inhibition, % at 10 µM; 360,000 tested, 0.17% active; AID 588499, 2011
# BoNT-F LC inh – BoNT/F light chain protease inhibitors, primary screen, biochemical, flow cytometry, MLPCN library. Botulinum neurotoxin type F light chain protease (Clostridium botulinum). Multiplex microsphere protease cleavage assay. inhibition, % at 10 µM. 360,000 tested, 0.22% active. AID 588497, 2011; in the data active means inhibition above about 35%, passing the limit was not always enough; inconclusive means no clear call, values can overlap the other calls
# MazF activator – activators of E. coli MazEF toxin-antitoxin RNase, primary screen, biochemical, fluorescence, uHTS; 350,000 tested, 0.32% active; activation, % at 20 µM; Endoribonuclease toxin MazF (Escherichia coli (strain K12)), P0AE70; FAM/BHQ RNA-DNA oligo cleavage fluorescence, 5 h; AID 504720, 2011; in the data active means activation above about 50%
# Anthrax LF inh2 – Bacillus anthracis LF protease inhibitors, primary screen, biochemical, multiplex microsphere, MLPCN library; Lethal factor (Bacillus anthracis), P15917; multiplex microsphere protease cleavage assay; inhibition, % at 10 µM; 360,000 tested, 0.12% active
# Autofluor counter – flagged as autofluorescent in microsphere protease counterscreen | AID 624483 | 360,000 tested, 3.1% active | compound autofluorescence counterscreen, microsphere flow cytometry; active compounds read high | fluorescence intensity (no concentration beside the values); in the data active means fluorescence intensity above about 16000; inconclusive means no clear call, values can overlap the other calls
# Hits are given with their value; 0 = inactive; ? = inconclusive; - = no result shown. Most compounds without a hit are left out; they make up all but 3.6% or so of the library. Unless noted, no stated cut-off is given here; in the data, active means inhibition above about 30%; inconclusive means no clear call, values can overlap the other calls; inactive means below that.
SMILES,BoNT A protease,BoNT-F LC inh,MazF activator,Anthrax LF inh2,Autofluor counter
c1ccc(-c2noc(CN3CCN(c4ccccc4)CC3)n2)cc1,0,0,0,0,0
CC(=O)CSc1ncnc2scc(-c3ccc(F)cc3)c12,0,0,0,0,0
CCCNC(=O)C1(C)CCCN(Cc2c(F)cccc2F)C1 (stereo not given),0,0,-,0,0
O=C(CSc1nc2ccccc2s1)CSc1nc2ccccc2s1,0,0,0,0,0
CCN(CCNCC(O)COCc1ccc(Cl)cc1)c1cccc(C)c1 (stereo not given),0,0,0,0,0
COc1ccc(N2C(=O)NC(=O)/C(=C\c3cn(CC(=O)N4CCOCC4)c4ccccc34)C2=O)c(OC)c1,0,0,0,0,0
CCCCCc1nc2ccccc2c(=O)n1-c1ccc(Cl)cc1[N+](=O)[O-],0,0,0,0,23302
COc1cc(C2=NOC(C(=O)N3CCOCC3)C2)cc(OC)c1OC (stereo not given),?,0,0,0,24903
COC(=O)C1=C(C)NC(=O)NC1c1ccccc1 (stereo not given),0,0,0,0,23564
Cc1cc(NCCCn2ccnc2)n2ncc(-c3ccc(Cl)cc3)c2n1,?,0,0,0,22244
COc1ccc(-c2noc(-c3ccccc3C(=O)N3CCOCC3)n2)cc1,0,0,0,0,20897
CCC(c1nc2ccccc2[nH]1)N(Cc1cccnc1)C(=O)c1cc(-c2ccccc2)on1 (stereo not given),0,0,-,0,0
CC(C)(C)NC(=O)CN(C(=O)CS(=O)CC(=O)Nc1ccc(F)cc1)c1ccc(F)c(Cl)c1 (stereo not given),0,0,0,0,20160
CN(CC1COc2ccccc2O1)C(=O)CSc1ncccn1 (stereo not given),0,0,0,0,0
N#CC1=C(Nc2ccc(Br)cc2)CCC1,0,0,0,0,16939
COc1ccc(CCN(Cc2cc3cc(C)cc(C)c3nc2Cl)C(=O)C2CC2)cc1,0,0,0,0,0
N#CCCN(Cc1cccnc1)CN1C(=O)c2ccccc2C1=O,0,0,0,0,0
NC(c1csc(NC(=O)Nc2ccc(OC(F)(F)F)cc2)n1)C1CCCCC1 (stereo not given),0,0,-,0,0
Cc1ccccc1OCCN1CCCC1,0,?,0,0,0
CCc1ccc(-c2nc(CN3CCCC(C(=O)NCCc4ccc(OC)c(OC)c4)C3)c(C)o2)cc1 (stereo not given),?,0,0,0,21829
CC(NC(=O)CN1C(=O)NC(C)(c2cccc3ccccc23)C1=O)c1ccccc1 (stereo not given),0,0,0,0,0
COc1cc(C(C)=O)ccc1OCC(=O)Nc1cc(S(=O)(=O)N2CCOCC2)ccc1N1CCCC1,0,0,0,0,0
Cc1nn(-c2ccc(F)cc2F)c(=O)c2noc(C)c12,-,-,0,-,-
COc1cc(OC)cc(C(=O)NC(=S)NCCc2ccccc2)c1,0,0,0,0,22614
Cc1ccc(Nc2nnc(SCC(=O)NC3CC3)s2)cc1,0,0,0,0,0
SMILES,BoNT A protease,BoNT-F LC inh,MazF activator,Anthrax LF inh2,Autofluor counter
CCOC(=O)c1sc(=S)n(-c2ccc(C)cc2)c1N,0,0,0,0,0
N#Cc1ccc(C2=NC(C(F)(F)F)(C(F)(F)F)c3c(n(Cc4ccco4)c(=O)[nH]c3=O)N2)cc1,0,0,0,0,23851
CC(C)NC(=O)CCNS(=O)(=O)c1ccc(Br)cc1,0,0,0,0,24137
Cc1cc(S(=O)(=O)Nc2cccc(C(=O)O)c2)c(C)c(S(=O)(=O)c2ccc(Cl)cc2)c1,0,0,0,0,0
Cc1ccc(CNC(=O)c2ccc(S(=O)(=O)N3CCCCC3)cc2)cc1,0,0,0,0,0
O=C(CCCn1c(SCC(=O)c2ccc(F)cc2)nc2ccccc2c1=O)NCc1ccccc1,0,0,0,0,0
Cc1ccc(C(=O)N2CCN(c3ccccc3F)CC2)cc1NC1=NC2CS(=O)(=O)CC2S1 (stereo not given),0,0,0,0,0
COc1ccccc1NC(=O)CN(Cc1ccco1)C(=O)c1cncc(Br)c1,0,0,0,0,0
CN1C=Nc2c(ncn2C2CCC(CO)O2)C1O (stereo not given),0,0,-,0,0
COc1ccc(/C=N/NC(=O)c2cccnc2)c(C(=O)O)c1OC,0,0,0,0,0
O=C(Cn1cnc2ccccc21)NCc1ccccc1,0,0,0,0,21986
CSc1nc2n(n1)C(c1cc(Br)ccc1F)C(C(=O)N(C)C)=C(C)N2 (stereo not given),0,0,0,0,20105
COc1ccccc1NS(=O)(=O)c1cccc(NS(=O)(=O)c2cc(C(=O)O)ccc2Cl)c1,0,0,0,0,0
COc1cc(SC)ccc1C(=O)NCCOc1c(C)cc(C)cc1C,0,0,0,0,20169
Cc1cc(C)c(OCCCCNCc2ccccc2)c(Cl)c1,?,0,0,0,21662
Nc1c(C(=O)NC2CCCC2)sc2nc(-c3cccs3)ccc12,0,0,52.1,0,0
Cc1ccc(OCC(=O)Nc2ccc3c(c2)nc2n3CCOC2)cc1,?,0,0,0,20169
O=C(c1cnn2c(C(F)F)cc(-c3ccccc3)nc12)N1CCSCC1,0,0,0,0,?
CCCCCOC(=O)CSc1n[nH]c(=O)[nH]c1=O,0,0,0,0,22105
COc1ccc(C(=O)NN)cc1COc1ccc(Br)cc1,0,0,0,0,19591
O=C(Cn1ccc2ccccc2c1=O)NCCC(=O)Nc1ccc2c(c1)OCCO2,?,0,0,0,20380
CN(C)S(=O)(=O)c1ccc(S(=O)(=O)NCc2ccc3c(c2)OCO3)cc1,0,38,0,0,0
COc1cc2cc(C(c3nnnn3C3CCCC3)N(C)C3CCCCC3)c(=O)[nH]c2cc1OC (stereo not given),0,0,0,0,21407
O=C(NCC(c1ccco1)N1CCCC1)c1cccc(NS(=O)(=O)c2ccccc2)c1 (stereo not given),0,0,0,0,16491
COc1ccccc1OC(C)C(=O)Nc1nc(-c2ccc(S(=O)(=O)N3CCOCC3)cc2)cs1 (stereo not given),?,0,0,0,23958
SMILES,BoNT A protease,BoNT-F LC inh,MazF activator,Anthrax LF inh2,Autofluor counter
CC(=O)Nc1ccc2c(c1)C(=O)N(c1cccc3ccccc13)C2=O,0,0,0,0,0
CCOC(=O)c1c(C)c(C(=O)NCc2cccnc2)c(C)n1CC,?,0,0,0,20195
O=c1ccccn1Cc1c(Cl)cccc1Cl,?,0,0,0,23028
COc1ccc(S(=O)(=O)NCc2cccs2)cc1,0,0,0,0,21782
O=C(O)c1cccc(NS(=O)(=O)/C=C/c2ccccc2)c1,0,0,0,0,19766
O=C(NCCOc1ccc(Cl)cc1)c1ccc2c(c1)OCCO2,0,0,0,0,0
CC(C)CNC(=O)C(=O)N/N=C/c1cccs1,0,0,0,0,18172
CCOC(=O)c1cnn(-c2cc(C(C)(C)C)nc3c(-c4ccccc4)c(C)nn23)c1N,?,0,0,0,26542
